Conditions in all cases: mRNA level, 48 h; actives raise or lower the signal
Read-out in assay [1]: Tumor necrosis factor receptor superfamily member 6 (Homo sapiens) (UniProt P25445)
The experiment in a line: LTEA_HepaRG_FAS: Life Technologies and Expression Analysis (LTEA) Assay for Fas cell surface death receptor (FAS) using HepaRG (AID 2283447). The gist of the method: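 FAS transcript level was measured by TaqMan qRT-PCR against three housekeeping genes after 48 h chemical exposure. Cells were HepaRG, 0.5% DMSO vehicle, with a top concentration of 100 uM and half-log dilutions over eight points, in duplicate.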

Read-out in assay [2]: Fatty acid synthase (Homo sapiens) (UniProt P49327)
As to the kind of experiment: LTEA_HepaRG_FASN: Life Technologies and Expression Analysis (LTEA) Assay for Fatty Acid Synthase (FASN) using HepaRG (AID 2283448). The gist of the method: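 Cells were plated, cultured 48 h, switched to serum-free induction medium, then dosed in duplicate (max 100 uM, half-log dilutions, 0.5% DMSO) for 48 h. RNA was then isolated and FASN quantified by qRT-PCR.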

Read-out in assay [3]: Cyclin D2 (CCND2), CCND2 (gene 894)
The experiment in a line: LTEA_HepaRG_CCND2: Life Technologies and Expression Analysis (LTEA) Assay for Cyclin D2 (CCND2) using HepaRG (AID 2283449). A digest of the protocol:
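CCND2 transcript levels, quantified by qRT-PCR and normalised to three housekeeping genes, were fitted bidirectionally against 0.5% DMSO. HepaRG cultures were dosed 48 h in duplicate with an 8-point half-log series up to 100 uM.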

Read-out in assay [4]: Cyclin Dependent Kinase Inhibitor 1A (CDKN1A), CDKN1A (gene 1026)
As to the kind of experiment: LTEA_HepaRG_CDKN1A: Life Technologies and Expression Analysis (LTEA) Assay for Cyclin Dependent Kinase Inhibitor 1A (CDKN1A) using HepaRG (AID 2283450). A digest of the protocol:
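Read-out is CDKN1A mRNA by TaqMan qRT-PCR, normalized to three housekeeping genes and fitted in both directions against the DMSO baseline. Human HepaRG cells were treated 48 h with test chemicals up to 100 uM in half-log steps, 0.5% DMSO.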

Read-out in assay [5]: Cyclin D1 (CCND1), CCND1 (gene 595)
As to the kind of experiment: LTEA_HepaRG_CCND1: Life Technologies and Expression Analysis (LTEA) Assay for Cyclin D1 (CCND1) using HepaRG (AID 2283451). The gist of the method:
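HepaRG plated 48 h, medium switched to serum-free induction medium, chemicals added in duplicate (top 100 uM, half-log steps, 0.5% DMSO) for 48 h, cells lysed, RNA measured by TaqMan qRT-PCR.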

Read-out in assay [6]: catalase (CAT), CAT (gene 847)
As to the kind of experiment: LTEA_HepaRG_CAT: Life Technologies and Expression Analysis (LTEA) Assay for catalase (CAT) using HepaRG (AID 2283452). The gist of the method: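 Expression of CAT was quantified by TaqMan qRT-PCR with ACTB/GAPDH/POLR2A normalization after 48 h chemical exposure of HepaRG. Eight-point half-log series, top 100 uM, in 0.5% DMSO; gain or loss fitted against vehicle.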

Read-out in assay [7]: flavin-containing dimethylaniline monooxygenases 3 (FMO3), FMO3 (gene 2328)
The experiment in a line: LTEA_HepaRG_FMO3: Life Technologies and Expression Analysis (LTEA) Assay for flavin-containing dimethylaniline monooxygenases 3 (FMO3) using HepaRG (AID 2283453).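 On AC50: differentiated human HepaRG liver cells in serum-free induction medium.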 A digest of the protocol: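 FMO3 transcript quantified by TaqMan qRT-PCR against three housekeeping genes after 48 h chemical exposure of HepaRG cells. Eight-point half-log series, top 100 uM, 0.5% DMSO vehicle; phenobarbital 1mM induction control; up- or down-regulation fitted.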

Read-out in assay [8]: Cytochrome P450 (CYP1A1), CYP1A1 (gene 1543)
As to the kind of experiment: LTEA_HepaRG_CYP1A1: Life Technologies and Expression Analysis (LTEA) Assay for Cytochrome P450 (CYP1A1) using HepaRG (AID 2283454). A digest of the protocol:
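HepaRG, 48 h post-plating switched to serum-free induction medium; 8-pt conc-response (top 100 uM, half-log, 0.5% DMSO), duplicates, 48 h. Lysis in RLT, TaqMan qRT-PCR for CYP1A1; gain or loss vs DMSO.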

Read-out in assay [9]: Forkhead box O1 (FOXO1), FOXO1 (gene 2308)
The experiment in a line: LTEA_HepaRG_FOXO1: Life Technologies and Expression Analysis (LTEA) Assay for Forkhead box O1 (FOXO1) using HepaRG (AID 2283456). A digest of the protocol: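 FOXO1 transcript quantified by qRT-PCR after 48 h chemical exposure (top 100 uM, half-log steps, 0.5% DMSO) of HepaRG cells, housekeeping-normalized (ACTB/GAPDH/POLR2A). Changes fitted in both directions relative to vehicle.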

Read-out in assay [10]: growth arrest and DNA damage 45 (GADD45A), GADD45A (gene 1647)
As to the kind of experiment: LTEA_HepaRG_GADD45A: Life Technologies and Expression Analysis (LTEA) Assay for growth arrest and DNA damage 45 (GADD45A) using HepaRG (AID 2283458). A digest of the protocol:
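Transcript induction or loss, quantified by TaqMan qRT-PCR against three housekeeping genes, is the read-out. HepaRG cells received chemicals for 48 h across eight half-log concentrations from 100 uM in 0.5% DMSO; gain and loss fitted relative to DMSO.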

Read-out in assay [11]: Forkhead box O3 (FOXO3), FOXO3 (gene 2309)
As to the kind of experiment: LTEA_HepaRG_FOXO3: Life Technologies and Expression Analysis (LTEA) Assay for Forkhead box O3 (FOXO3) using HepaRG (AID 2283459). The gist of the method: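 FOXO3 transcript measured by qRT-PCR (normalized to ACTB, GAPDH, POLR2A) after 48 h exposure of HepaRG cells in serum-free induction medium. Duplicates, eight half-log concentrations up to 100 uM, 0.5% DMSO; gain or loss fitted against DMSO.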

Read-out in assay [12]: ABC Transporter (ABCB1), ABCB1 (gene 5243)
As to the kind of experiment: LTEA_HepaRG_ABCB1: Life Technologies and Expression Analysis (LTEA) Assay for ABC Transporter (ABCB1) using HepaRG (AID 2283460). A digest of the protocol:
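ABCB1 transcript level measured by TaqMan qRT-PCR against three housekeeping genes after 48 h chemical exposure of differentiated HepaRG cells. Top concentration 100 uM, half-log steps, eight points, 0.5% DMSO vehicle; bidirectional fit relative to DMSO.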

Read-out in assay [13]: growth arrest and DNA damage 45 (GADD45B), GADD45B (gene 4616)
The experiment in a line: LTEA_HepaRG_GADD45B: Life Technologies and Expression Analysis (LTEA) Assay for growth arrest and DNA damage 45 (GADD45B) using HepaRG (AID 2283461). A digest of the protocol: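 HepaRG, ~100,000 cells/well, 48 h plating; serum-free induction medium; cpd 100 uM top, half-log x8, 0.5% DMSO, duplicate, 48 h; lysis in RLT, RNA isolation, qRT-PCR; norm ACTB/GAPDH/POLR2A; bidirectional fit vs DMSO.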

Read-out in assay [14]: ABC Transporter (ABCC3), ABCC3 (gene 8714)
As to the kind of experiment: LTEA_HepaRG_ABCC3: Life Technologies and Expression Analysis (LTEA) Assay for ABC Transporter (ABCC3) using HepaRG (AID 2283462). A digest of the protocol: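 Human HepaRG, 48 h dosing, 8-pt half-log series from 100 uM, 0.5% DMSO vehicle, duplicates. ABCC3 mRNA by TaqMan qRT-PCR, housekeeping-normalized; bidirectional curve fit vs DMSO.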

Read-out in assay [15]: ABC Transporter (ABCB11), ABCB11 (gene 8647)
As to the kind of experiment: LTEA_HepaRG_ABCB11: Life Technologies and Expression Analysis (LTEA) Assay for ABC Transporter (ABCB11) using HepaRG (AID 2283463). A digest of the protocol: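 ABCB11 transcript levels quantified by TaqMan qRT-PCR against three housekeeping genes after 48 h chemical exposure of HepaRG cultures. Concentrations up to 100 uM in half-log steps, 0.5% DMSO vehicle; both induction and suppression scored.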

Read-out in assay [16]: Broad substrate specificity ATP-binding cassette transporter ABCG2 (Homo sapiens) (UniProt Q9UNQ0)
The experiment in a line: LTEA_HepaRG_ABCG2: Life Technologies and Expression Analysis (LTEA) Assay for ABC Transporter (ABCG2) using HepaRG (AID 2283465). The gist of the method: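 ABCG2 transcript was quantified by TaqMan qRT-PCR against three housekeeping genes in HepaRG cells. Cells were treated in duplicate for 48 h across an 8-point half-log series up to 100 uM, with 0.5% DMSO vehicle. Gain or loss versus DMSO was fit.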

Read-out in assay [17]: ABC Transporter (ABCC2), ABCC2 (gene 1244)
As to the kind of experiment: LTEA_HepaRG_ABCC2: Life Technologies and Expression Analysis (LTEA) Assay for ABC Transporter (ABCC2) using HepaRG (AID 2283464). The gist of the method: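 HepaRG, 48 h post-plating; serum-free induction medium; cpd 8-pt, 100 uM top, half-log, 0.5% DMSO, duplicate, 48 h. Readout: ABCC2 mRNA by qRT-PCR, norm. ACTB/GAPDH/POLR2A. Bidirectional fit vs DMSO baseline.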

Read-out in assay [18]: CFLAR gene, CFLAR (gene 8837)
The experiment in a line: LTEA_HepaRG_CFLAR: Life Technologies and Expression Analysis (LTEA) Assay for CFLAR gene using HepaRG (AID 2283455). The gist of the method: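 Transcript level by qRT-PCR (normalized to ACTB, GAPDH and POLR2A) after 48 h chemical exposure of HepaRG cells, top concentration 100 uM with half-log steps, 0.5% DMSO vehicle, duplicates; fitted bidirectionally against DMSO baseline.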

Molecules are shown by their SMILES. Calls of active or inactive are those of the source. How the source made its calls: active means hit-call score of the fitted dose curve at least 0.9, where 1 is the maximum; inactive means score below 0.9.

In PubChem BioAssay (EPA / NIEHS) one finds outcome and AC50 data, which are given here for 7 molecules.

Sequence of Broad substrate specificity ATP-binding cassette transporter ABCG2 (Homo sapiens) (Q9UNQ0 whole entry, looked up): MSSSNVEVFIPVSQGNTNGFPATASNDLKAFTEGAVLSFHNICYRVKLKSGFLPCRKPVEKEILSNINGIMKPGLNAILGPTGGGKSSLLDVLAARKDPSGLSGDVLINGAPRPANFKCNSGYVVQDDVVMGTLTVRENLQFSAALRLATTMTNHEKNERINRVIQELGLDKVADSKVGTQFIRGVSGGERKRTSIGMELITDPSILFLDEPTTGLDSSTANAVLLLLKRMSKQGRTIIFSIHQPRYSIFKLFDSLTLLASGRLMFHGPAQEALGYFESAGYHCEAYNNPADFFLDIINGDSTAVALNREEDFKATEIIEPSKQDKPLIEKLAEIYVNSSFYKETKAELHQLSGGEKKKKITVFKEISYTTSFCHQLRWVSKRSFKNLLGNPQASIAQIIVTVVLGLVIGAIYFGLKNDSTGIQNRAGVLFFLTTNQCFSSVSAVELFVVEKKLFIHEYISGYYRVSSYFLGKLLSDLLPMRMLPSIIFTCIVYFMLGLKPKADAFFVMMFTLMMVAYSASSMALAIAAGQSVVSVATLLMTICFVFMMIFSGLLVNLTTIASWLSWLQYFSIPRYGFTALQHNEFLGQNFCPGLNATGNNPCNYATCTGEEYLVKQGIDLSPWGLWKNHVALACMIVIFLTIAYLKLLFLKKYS
Sequence of Fatty acid synthase (Homo sapiens) (P49327 whole entry, looked up): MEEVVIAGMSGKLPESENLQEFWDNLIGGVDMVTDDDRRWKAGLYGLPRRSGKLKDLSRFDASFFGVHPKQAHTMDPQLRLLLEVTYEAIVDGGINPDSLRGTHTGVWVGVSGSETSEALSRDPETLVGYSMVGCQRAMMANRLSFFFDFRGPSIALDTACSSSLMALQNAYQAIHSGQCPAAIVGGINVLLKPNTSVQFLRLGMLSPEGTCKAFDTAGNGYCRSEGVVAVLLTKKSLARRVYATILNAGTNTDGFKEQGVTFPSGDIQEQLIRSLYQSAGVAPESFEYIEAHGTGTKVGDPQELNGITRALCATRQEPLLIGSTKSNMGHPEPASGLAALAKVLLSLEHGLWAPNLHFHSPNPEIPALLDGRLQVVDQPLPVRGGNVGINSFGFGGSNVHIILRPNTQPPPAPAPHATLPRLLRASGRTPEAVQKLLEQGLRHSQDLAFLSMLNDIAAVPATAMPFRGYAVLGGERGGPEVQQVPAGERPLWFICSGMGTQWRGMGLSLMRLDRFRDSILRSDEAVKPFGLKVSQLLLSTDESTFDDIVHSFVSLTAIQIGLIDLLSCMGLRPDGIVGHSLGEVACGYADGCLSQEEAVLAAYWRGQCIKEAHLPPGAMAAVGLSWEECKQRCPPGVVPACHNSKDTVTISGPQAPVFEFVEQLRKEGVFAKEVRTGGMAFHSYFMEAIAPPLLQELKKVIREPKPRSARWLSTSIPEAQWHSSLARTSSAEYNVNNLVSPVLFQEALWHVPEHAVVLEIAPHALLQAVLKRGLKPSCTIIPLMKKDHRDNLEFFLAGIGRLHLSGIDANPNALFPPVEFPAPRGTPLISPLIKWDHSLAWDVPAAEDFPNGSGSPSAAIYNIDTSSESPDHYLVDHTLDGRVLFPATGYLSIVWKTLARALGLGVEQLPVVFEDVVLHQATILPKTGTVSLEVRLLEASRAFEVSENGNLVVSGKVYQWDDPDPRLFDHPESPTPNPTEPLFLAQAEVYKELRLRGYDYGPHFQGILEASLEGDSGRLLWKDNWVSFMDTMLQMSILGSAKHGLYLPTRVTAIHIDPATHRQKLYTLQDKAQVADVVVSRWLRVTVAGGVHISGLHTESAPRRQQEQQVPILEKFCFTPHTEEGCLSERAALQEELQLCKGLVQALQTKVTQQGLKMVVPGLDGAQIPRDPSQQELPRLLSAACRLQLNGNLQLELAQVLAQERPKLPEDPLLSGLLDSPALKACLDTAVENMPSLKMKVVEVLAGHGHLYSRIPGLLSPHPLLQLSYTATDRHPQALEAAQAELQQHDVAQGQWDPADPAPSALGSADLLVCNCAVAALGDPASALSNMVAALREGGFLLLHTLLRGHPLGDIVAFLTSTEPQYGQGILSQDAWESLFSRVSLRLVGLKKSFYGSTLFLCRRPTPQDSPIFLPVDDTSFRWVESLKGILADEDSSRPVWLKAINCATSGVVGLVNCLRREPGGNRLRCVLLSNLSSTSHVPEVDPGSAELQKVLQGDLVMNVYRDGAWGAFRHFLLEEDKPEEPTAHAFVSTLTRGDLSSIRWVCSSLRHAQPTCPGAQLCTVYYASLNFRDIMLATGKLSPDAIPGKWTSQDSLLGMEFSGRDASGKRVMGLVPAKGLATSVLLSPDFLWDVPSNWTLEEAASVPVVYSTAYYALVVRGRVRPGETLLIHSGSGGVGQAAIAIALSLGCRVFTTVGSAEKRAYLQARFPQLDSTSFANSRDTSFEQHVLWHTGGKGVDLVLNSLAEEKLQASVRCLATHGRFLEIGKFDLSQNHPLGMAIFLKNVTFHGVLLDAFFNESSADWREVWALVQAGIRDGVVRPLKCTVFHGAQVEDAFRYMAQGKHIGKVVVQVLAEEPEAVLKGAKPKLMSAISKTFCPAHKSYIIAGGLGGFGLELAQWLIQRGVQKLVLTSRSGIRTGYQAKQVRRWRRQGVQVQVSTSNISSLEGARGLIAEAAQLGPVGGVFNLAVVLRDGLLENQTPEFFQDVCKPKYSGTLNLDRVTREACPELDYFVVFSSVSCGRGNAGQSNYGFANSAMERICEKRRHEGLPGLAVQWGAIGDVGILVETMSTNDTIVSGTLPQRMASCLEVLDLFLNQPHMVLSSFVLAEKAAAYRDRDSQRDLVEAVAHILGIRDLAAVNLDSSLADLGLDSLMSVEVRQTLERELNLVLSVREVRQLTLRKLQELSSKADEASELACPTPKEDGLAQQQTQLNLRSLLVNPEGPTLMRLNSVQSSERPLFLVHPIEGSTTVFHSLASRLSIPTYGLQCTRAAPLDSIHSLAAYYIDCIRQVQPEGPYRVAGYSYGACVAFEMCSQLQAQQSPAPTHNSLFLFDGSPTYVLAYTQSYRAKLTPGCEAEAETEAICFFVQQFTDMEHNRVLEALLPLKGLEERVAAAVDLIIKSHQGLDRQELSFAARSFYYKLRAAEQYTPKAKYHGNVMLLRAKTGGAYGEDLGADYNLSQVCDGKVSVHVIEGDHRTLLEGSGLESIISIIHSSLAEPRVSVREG

One may read the AC50 as the concentration at which the activity in the assay is half-maximal. For the molecule `O=C1CCC(N2C(=O)c3ccccc3C2=O)C(=O)N1` (stereo unspecified), the result in [1], in assay [2], in assay [3], in assay [4], in assay [5] and in [6] was inactive. The result in assay [7], in [9], in [10], in assay [11], in [12] and in assay [13] was inactive. Further, the call in assay [14], in assay [15] and in [16] was inactive. The AC50 in assay [8] is 67.7 µM (active).
For `COCCOCCOCCOC`, the call in [1], in assay [2], in [3], in [4], in assay [5] and in assay [6] was inactive. The result in [7], in assay [8], in [9], in [10], in assay [11] and in [12] was inactive. Also, the outcome in assay [13], in assay [14], in assay [15], in assay [17] and in assay [16] was inactive.
In the case of `CCn1nc(Cc2ccccc2)cc1C1CCN(C[C@H]2C[C@H](N(C)[C@@H](C(=O)O)C(C)C)C[C@@H]2c2cccc(F)c2)CC1`, the result in assay [1], in assay [2], in assay [3], in assay [4], in assay [5] and in assay [6] was inactive. Also, the molecule was called inactive in assay [9], in assay [10], in [11], in assay [12], in [13] and in [15]. Besides, in [16], the molecule was classed as inactive. The AC50 in assay [7] was 50 µM (active); in assay [8], 83.9 µM (active); in assay [14], 50 µM (active).
In the case of `CC(C)CCCCCCOC(=O)c1ccc(C(=O)OCCCCCCC(C)C)c(C(=O)OCCCCCCC(C)C)c1`, the molecule was called inactive in assay [1], in assay [2], in assay [3], in assay [4], in assay [5] and in assay [6]. Further, the call in assay [7], in [18], in [9], in assay [10], in assay [11] and in assay [12] was inactive. Besides, the outcome in assay [13], in assay [14], in assay [15] and in assay [16] was inactive. The AC50 in [8] was 50 µM (active).
Regarding `C=CC(=C)CCC=C(C)C`, the result in assay [1], in assay [2], in assay [3], in [4], in assay [5] and in [6] was inactive. Also, the molecule was classed as inactive in assay [7], in assay [18], in assay [9], in assay [10], in [11] and in assay [12]. The molecule was called inactive in assay [13], in [14], in assay [15] and in assay [16]. The half-maximal activity concentration (AC50) in [8] is 35 µM (active).
On to `Nc1nc2ncc(CNc3ccc(C(=O)N[C@@H](CCC(=O)O)C(=O)O)cc3)nc2c(=O)[nH]1`, for which the molecule was called inactive in [1], in [2], in assay [3], in assay [4], in [5] and in assay [6]. Besides, the outcome in [7], in assay [9], in assay [10], in [11], in assay [12] and in assay [13] was inactive. Moreover, the molecule was classed as inactive in assay [14], in [15], in [17] and in assay [16]. The AC50 in [8] is 78.5 µM (active).
Take `CC(=O)OC[C@H]1O[C@@](COC(C)=O)(O[C@H]2O[C@H](COC(C)=O)[C@@H](OC(C)=O)[C@H](OC(C)=O)[C@H]2OC(C)=O)[C@@H](OC(C)=O)[C@@H]1OC(C)=O`: the call in assay [1], in [2], in assay [3], in [4], in assay [5] and in assay [6] was inactive. Also, the call in assay [7], in [9], in assay [10], in assay [11], in assay [12] and in [13] was inactive. Moreover, the molecule was classed as inactive in assay [14], in assay [15] and in [16]. In [8], the half-maximal activity concentration (AC50) is 47.5 µM (active).
